This assay in a line: viability loss in Ba/F3 EpoR-JAK2V617F cells, confirmation, JAK2V617F inhibitor project, cell-based, luminescence, triplicate (AID 1521).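 Also: 0% = DMSO-treated cells and 100% = JAK inhibitor I control wells; higher means lower luminescence from reduced cell ATP and viability.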 As to conditions: CellTiter-Glo luminescence, at 5.6 µM, stronger effect = higher value.

Some of the results follow. Active and inactive are the calls of the source.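 The calls were made as follows: active = mean inhibition above the hit cutoff derived in the earlier primary screen (cut at about 25% in these data); inactive = the rest.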

In general, inhibition refers to the change of the read-out against control, counted positive when it falls. On to `CN(C)CC1Oc2ccccc2OC1(O)c1ccccc1` (stereo unspecified), for which the inhibition was 98.7% (active).
